66 molecules from PubChem BioAssay AID1259343 (VanderVen Lab, College of Veterinary Medicine, Cornell …, 2017) can be followed below.

The whole screen tested about 6,200 compounds, of which about 2,900 (47%) were called active. The set was probably picked from earlier hits. The list shows a part of the results. A number with no mark means an inactive call. Cut-off read from the data, not from the text of the source: active = inhibition above about 50%; inactive = the rest.

This experiment in a line: Mycobacterium tuberculosis growth inhibition, primary screen (AID 1259343). The note with it: inhibition: at 10 µM, stronger effect = higher value; outcome: 10 uM.
A word on the inhibition: it is the change of the read-out against control, counted positive when it falls. For `O=S(=O)(/C=C/c1ccccc1)NC12CC3CC(CC(C3)C1)C2`, the inhibition was -12.7%.

As for `CC(C)c1cccc(Nc2nnc(C(O)c3ccccc3)s2)c1` (stereo unspecified), the inhibition is 68.4% (active).

In the case of `C=CCNC(=S)NN=C1CCCCc2ccccc21`, the inhibition was -17.9%.

For the molecule `CCCCOc1ccc(C(=O)Nc2cc(C)nn2-c2nc(C)cc(=O)[nH]2)cc1`, the inhibition was 101% (active).

As for `CC(NC(=O)NCCc1ccc(F)cc1)c1ccccc1Br` (stereo unspecified), the inhibition was 31.6%.

Consider `CC(C)Cc1cc(C(=O)N2C[C@@H]3[C@H](C2)[C@H]2CC[C@@H]3O2)on1`, for which the inhibition was 83.1% (active).

In the case of `CCc1c(C)nc(-n2nc(C)cc2NC(=O)c2cccc(C)c2)[nH]c1=O`, the inhibition was 101% (active).

Regarding `O=C(CSCc1ccncc1)Nc1ccc(-c2cncnc2)cc1`, the inhibition was 89.9% (active).

Consider `CN1C(=CC=NN=c2sc3ccccc3n2C)C(C)(C)c2ccccc21`, for which the inhibition was 4.19%.

With `O=C(Cn1nnnc1-c1ccc(Br)cc1)c1ccccc1`, the inhibition was 89.4% (active).

Turning to `CNC(=O)c1ccc(N(C)Cc2ccc(Cl)s2)nc1`, the inhibition is 18.8%.

For `Cc1ccc(Oc2ccc3ncccc3c2N)c(Br)c1`, the inhibition was 14.7%.

Consider `Cc1cccc(C(=O)NC(=NCCN2CCCC2)OCC(C)C)c1`, for which the inhibition is 5.15%.

For the molecule `COC(=O)C1=C(NC(=O)c2cccs2)CCS1`, the inhibition was -17.8%.

`CCCCc1ccc(-n2c(C)c(C)n3c4c(=O)n(CCCO)c(=O)n(C)c4nc23)cc1`: the inhibition is 46.3%.

`c1ccc2c(c1)oc1c(NC3CCCCCC3)ncnc12`: the inhibition is 102% (active).

Take `CCS(=O)(=O)N1CCc2cc(-c3csc(-c4ccc(O)cc4)n3)ccc21`: the inhibition is 11.5%.

With `CCCCCCOc1ccc(C=C2SC(=O)NC2=O)cc1`, the inhibition was 84.7% (active).

Take `Cc1cc(C(=O)NC(C)Cc2ccc(Br)cc2)on1` (stereo unspecified): the inhibition is 55.5% (active).

For `Fc1cccc(Cl)c1C1Nc2cccc3cccc(c23)N1`, the inhibition is -12.9%.

With `COc1ccc(-c2cc(C(=O)NC3CC3)c(C)n2-c2cccc(OC)c2)cc1`, the inhibition is -5.91%.

Turning to `CCc1ccc(CN(C)Cc2nc(-c3cccc(Cl)c3)no2)nc1`, the inhibition was 24.1%.

Turning to `Cc1[nH]ncc1CCCNC(=O)Nc1ccc(Cl)c(Cl)c1`, the inhibition was -9.82%.

As for `Cc1cc(CN2CCN(c3c(Br)cnc4nc(-c5ccc(N6CCN(C)CC6)cc5)[nH]c34)CC2)no1`, the inhibition is 23.4%.

Regarding `O=C1Oc2ccccc2C1=Cc1c(Cl)cccc1Cl`, the inhibition was 59% (active).

`C1=C(CCNc2nncc(-c3ccccc3)n2)CCCC1`: the inhibition was 61.1% (active).

As to `Clc1ccc(CSc2nnc(-c3ccco3)o2)c(Cl)c1`, the inhibition was -6.93%.

For `CC(C)c1noc(C(C)Nc2ccc3c(c2)CCO3)n1` (stereo unspecified), the inhibition is 1.87%.

Consider `O=C1N=C(c2ccccc2)OC1=CC=Cc1ccccc1`, for which the inhibition is -12.3%.

For the molecule `Cc1ccc(C(=O)N2CCCC(CCc3ccc(F)c(F)c3)C2)cc1O` (stereo unspecified), the inhibition was 7.31%.

`CCOc1ccccc1C(=O)Oc1ccc2ccc(O)cc2c1`: the inhibition is 40.6%.

With `Fc1cccc(F)c1-c1nc(CSc2nccc(C(F)(F)F)n2)cs1`, the inhibition was 51.8% (active).

`Nc1nc(-c2ccc(F)cc2)cs1`: the inhibition was 90.4% (active).

In the case of `COc1ccc(N2C(=O)C(c3c(C(C)C)[nH]n(-c4ccc(Cl)cc4)c3=O)=C(N3CCC(C)CC3)C2=O)c(OC)c1`, the inhibition was 39%.

As to `Cc1ccc(S(=O)(=O)c2ccc([N+](=O)[O-])o2)cc1`, the inhibition is 102% (active).

Take `COc1ccc(OC)c(C(=O)c2coc3ccc(OC)cc23)c1`: the inhibition was 17.3%.

For the molecule `O=C(Nc1cnc(-c2ccccc2)nc1)C1CCCC1`, the inhibition is 48.4%.

On to `O=C1C(=O)N(C2CCCC2)C(=O)N1CC1CCCCC1`, for which the inhibition was -11.3%.

With `O=C(Nc1ncc(Cl)s1)C1CC1c1ccco1` (stereo unspecified), the inhibition was 86.5% (active).

For `CCOC(=O)c1c(C)[nH]c(C(=O)CSc2ncn[nH]2)c1C`, the inhibition was -1.94%.

Take `CCCCCCSc1nnc2nc(C)cc(C)n12`: the inhibition is 58.4% (active).

Consider `CCCCc1ccc(Nc2nnc(SCC(=O)NCC)s2)cc1`, for which the inhibition is 83.3% (active).

On to `COCCCn1c(-c2ccccc2)nc2oc3cc(OC)ccc3c(=O)c2c1=O`, for which the inhibition is -18.5%.

Take `CCCC(CCC)C(=O)Nc1cc(-c2cccs2)nn1-c1nc(C)cc(=O)[nH]1`: the inhibition was 99% (active).

As to `O=C(O)c1sc(Cl)cc1/C=C\c1ccccc1`, the inhibition was 4.33%.

For the molecule `Nc1nccnc1C(=O)Nc1ccc(SC2CCCC2)cc1`, the inhibition is 80% (active).

Regarding `O=[N+]([O-])c1ccc(NN=C2C3CC4CC2CC(O)(C4)C3)c([N+](=O)[O-])c1`, the inhibition is 25.5%.

For `Cc1cc(C)n(C(C)CNS(=O)(=O)c2ccc(Cl)cc2)n1` (stereo unspecified), the inhibition entry is “inactive”.

In the case of `Cc1ccc(C2=NN3C(C2)c2cc(Cl)ccc2OC3c2ccncc2)cc1` (stereo unspecified), the inhibition was -54.8%.

Consider `O=C(CCCCl)Nc1nc(-c2ccc(F)cc2)cs1`, for which the inhibition is 12.9%.

For `Cc1nc2cc(OCc3cc(C(=O)N4CCN(C)C(c5ccccc5)C4)no3)ccc2s1` (stereo unspecified), the inhibition is 10.6%.

Regarding `CN(Cc1ccccc1C#N)c1ccc2ccccc2c1`, the inhibition is 30.3%.

For `CCCCn1c(O)c(C=Nc2cccc(C)c2)c(C)c(C#N)c1=O`, the inhibition was -35.7%.

In the case of `O=c1[nH]c2ccc(-c3csc(-c4ccc(F)cc4)n3)cc2o1`, the inhibition is 39.4%.

Regarding `CCN=c1scc(-c2ccc(C)c(C)c2)n1N=Cc1ccc2c(c1)OCCO2`, the inhibition is 70.5% (active).

On to `O=C1C2=C(Nc3ccccc3S(=O)(=O)C2c2ccc(Cl)cc2)c2ccccc21` (stereo unspecified), for which the inhibition was 66.7% (active).

For the molecule `COC(=O)c1ccc(CN(Cc2cccc(OC)c2OC)C2CC2)o1`, the inhibition was 83.8% (active).

Turning to `O=C(NCCCc1ccccc1)c1cc(=O)c(OCc2ccccc2)co1`, the inhibition was 99.7% (active).

As to `COc1cc(NC(=O)c2ccc(Cl)s2)cc(OC)c1`, the inhibition is 3.54%.

Regarding `Cc1nc(N)sc1N=Nc1cccc2ccccc12`, the inhibition is 4.08%.

As to `Cc1ccc(NC(=O)NCCc2csc(C(C)C)n2)c(Cl)c1`, the inhibition was 25.8%.

On to `O=C(c1c(F)cccc1Cl)N1CCC(c2nc(-c3ccc(F)c(F)c3)no2)CC1`, for which the inhibition was 88.5% (active).

As to `COc1cc2c(cc1/C=C/C(=O)N1CCc3ccccc31)OC(C)C2` (stereo unspecified), the inhibition was 59.3% (active).

In the case of `CC(=NNC(=S)NC(C)C)c1ccc2c(c1)OCCO2`, the inhibition is 88.1% (active).

`CCOC(=O)c1c(CC(C)C)csc1NC=C(C#N)C#N`: the inhibition was 100% (active).

For `COCCn1c(=S)[nH]c2sc3c(c2c1=O)CCC(C)C3` (stereo unspecified), the inhibition is -21.7%.
